In PubChem BioAssay AID1159580 (chemical genetic matrix, 2015):
The whole screen tested about 5,500 compounds, of which about 2,000 (36%) were called active. Another 18% or so got no clear call; they are omitted. Cut-off read from the data, not from the text of the source: active = normalized growth mostly below about 0.91 (no sharp cut-off); inconclusive = no clear call, values can overlap the other calls; inactive = mostly above about 0.92. Some of the results follow.

Assay: chemical genetic growth profiling, strain panel (AID 1159580);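 note: tested at 20 µM; growth read once vehicle control cultures reached saturation at 30 °C; 1 = growth at the plate median or of vehicle wells; lower values mean less growth of the strain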
Conditions: growth OD

Measured: normalized growth

COc1cc(OC)c2c(=O)c(-c3ccccc3)c(C)oc2c1OC
inactive: S. cerevisiae deletion strains, locus YJR043C, strain POL32, active compounds read low 1.01 | S. cerevisiae deletion strains, locus YJR075W, strain HOC1, active compounds read low 1.02 | S. cerevisiae deletion strains, locus YKL009W, strain mrt4, active compounds read low 1 | S. cerevisiae deletion strains, locus YKL068W, active compounds read low 1 | S. cerevisiae deletion strains, locus YKL085W, strain MDH1 (second series), active compounds read low 0.996 | S. cerevisiae deletion strains, locus YKL085W, strain MDH1, active compounds read low 0.996 | S. cerevisiae deletion strains, locus YKL160W, strain elf1, active compounds read low 1 | S. cerevisiae deletion strains, locus YKL190W, strain CNB1, active compounds read low 1.01 | S. cerevisiae deletion strains, locus YKR001C, strain vps1, active compounds read low 0.993 | S. cerevisiae deletion strains, locus YKR026C, strain gcn3, active compounds read low 0.966 | S. cerevisiae deletion strains, locus YKR091W, strain srl3, active compounds read low 0.962 | S. cerevisiae deletion strains, locus YLL001W, strain dnm1, active compounds read low 1.01 | S. cerevisiae deletion strains, locus YLL026W, active compounds read low 0.984 | S. cerevisiae deletion strains, locus YLL041C, strain sdh2, active compounds read low 1 | S. cerevisiae deletion strains, locus YLR027C, strain aat2, active compounds read low 0.982 | S. cerevisiae deletion strains, locus YLR039C, strain RIC1, active compounds read low 0.984 | S. cerevisiae deletion strains, locus YLR058C, strain SHM2, active compounds read low 1.01 | S. cerevisiae deletion strains, locus YLR102C, strain apc9, active compounds read low 0.999 | S. cerevisiae deletion strains, locus YLR221C, strain rsa3, active compounds read low 0.957 | S. cerevisiae deletion strains, locus YLR258W, strain gsy2, active compounds read low 0.987 | S. cerevisiae deletion strains, locus YLR262C, strain YPT6 (second series), active compounds read low 0.951 | S. cerevisiae deletion strains, locus YLR262C, strain YPT6, active compounds read low 0.989 | S. cerevisiae deletion strains, locus YLR268W, strain sec22, active compounds read low 0.972 | S. cerevisiae deletion strains, locus YLR320W, strain mms22, active compounds read low 0.984 | S. cerevisiae deletion strains, locus YLR330W, strain CHS5, active compounds read low 1.01 | S. cerevisiae deletion strains, locus YLR342W, strain FKS1 (second series), active compounds read low 1.01 | S. cerevisiae deletion strains, locus YLR342W, strain FKS1, active compounds read low 0.956 | S. cerevisiae deletion strains, locus YLR357W, strain rsc2, active compounds read low 0.986 | S. cerevisiae deletion strains, locus YLR370C, strain arc18, active compounds read low 0.977 | S. cerevisiae deletion strains, locus YLR371W, strain rom2, active compounds read low 1 | S. cerevisiae deletion strains, locus YLR384C, strain iki3, active compounds read low 0.98 | S. cerevisiae deletion strains, locus YLR418C, strain cdc73, active compounds read low 1.03 | S. cerevisiae deletion strains, locus YML016C, strain PPZ1, active compounds read low 1.01 | S. cerevisiae deletion strains, locus YML032C, strain rad52, active compounds read low 0.997 | S. cerevisiae deletion strains, locus YML120C, strain ndi1, active compounds read low 0.973 | S. cerevisiae deletion strains, locus YML124C, strain tub3, active compounds read low 0.989 | S. cerevisiae deletion strains, locus YMR058W, strain fet3, active compounds read low 0.988 | S. cerevisiae deletion strains, locus YMR078C, strain ctf18, active compounds read low 0.99 | S. cerevisiae deletion strains, locus YMR125W, strain sto1, active compounds read low 0.981 | S. cerevisiae deletion strains, locus YMR129W, active compounds read low 0.972 | S. cerevisiae deletion strains, locus YMR205C, strain PFK2, active compounds read low 0.95 | S. cerevisiae deletion strains, locus YMR223W, strain ubp8, active compounds read low 0.996 | S. cerevisiae deletion strains, locus YMR231W, strain pep5, active compounds read low 0.992 | S. cerevisiae deletion strains, locus YMR263W, strain SAP30, active compounds read low 1.02 | S. cerevisiae deletion strains, locus YMR307W, strain GAS1, active compounds read low 1.02 | S. cerevisiae deletion strains, locus YNL067W, strain RPL9B, active compounds read low 1.02 | S. cerevisiae deletion strains, locus YNL071W, strain lat1, active compounds read low 0.984 | S. cerevisiae deletion strains, locus YNL128W, strain TEP1, active compounds read low 1.04 | S. cerevisiae deletion strains, locus YNL153C, strain GIM3, active compounds read low 1.01 | S. cerevisiae deletion strains, locus YNL209W, strain ssb2, active compounds read low 0.982 | S. cerevisiae deletion strains, locus YNL233W, strain BNI4, active compounds read low 1 | S. cerevisiae deletion strains, locus YNL248C, strain rpa49, active compounds read low 1.01 | S. cerevisiae deletion strains, locus YNL250W, strain rad50, active compounds read low 0.994 | S. cerevisiae deletion strains, locus YNL271C, strain bni1, active compounds read low 1 | S. cerevisiae deletion strains, locus YNL298W, strain CLA4, active compounds read low 1.01 | S. cerevisiae deletion strains, locus YNL307C, strain MCK1, active compounds read low 0.978 | S. cerevisiae deletion strains, locus YNL322C, strain KRE1 (second series), active compounds read low 0.979 | S. cerevisiae deletion strains, locus YNL322C, strain KRE1, active compounds read low 1.01 | S. cerevisiae deletion strains, locus YNR049C, strain mso1, active compounds read low 0.976 | S. cerevisiae deletion strains, locus YNR052C, strain pop2, active compounds read low 1.01 | S. cerevisiae deletion strains, locus YOL006C, strain TOP1, active compounds read low 1.02 | S. cerevisiae deletion strains, locus YOL012C, strain htz1 0.978 | S. cerevisiae deletion strains, locus YOL147C, strain pex11, active compounds read low 0.992 | S. cerevisiae deletion strains, locus YOR001W, strain rrp6, active compounds read low 1.01 | S. cerevisiae deletion strains, locus YOR061W, strain CKA2, active compounds read low 1.01 | S. cerevisiae deletion strains, locus YOR069W, strain VPS5, active compounds read low 1 | S. cerevisiae deletion strains, locus YOR070C, strain gyp1, active compounds read low 0.987 | S. cerevisiae deletion strains, locus YOR080W, strain dia2, active compounds read low 0.989 | S. cerevisiae deletion strains, locus YOR083W, strain WHI5, active compounds read low 1.01 | S. cerevisiae deletion strains, locus YOR106W, strain vam3, active compounds read low 0.994 | S. cerevisiae deletion strains, locus YOR136W, strain idh2, active compounds read low 0.993 | S. cerevisiae deletion strains, locus YOR144C, strain elg1, active compounds read low 0.999 | S. cerevisiae deletion strains, locus YOR184W, strain ser1, active compounds read low 0.999 | S. cerevisiae deletion strains, locus YOR265W, strain rbl2, active compounds read low 0.987 | S. cerevisiae deletion strains, locus YOR270C, strain vph1, active compounds read low 0.989 | S. cerevisiae deletion strains, locus YOR290C, strain snf2, active compounds read low 0.933 | S. cerevisiae deletion strains, locus YOR316C, strain cot1, active compounds read low 1 | S. cerevisiae deletion strains, locus YPL051W, strain arl3, active compounds read low 1 | S. cerevisiae deletion strains, locus YPL055C, strain LGE1, active compounds read low 1.04 | S. cerevisiae deletion strains, locus YPL078C, strain atp4, active compounds read low 0.995 | S. cerevisiae deletion strains, locus YPL106C, strain sse1, active compounds read low 0.942 | S. cerevisiae deletion strains, locus YPL240C, strain hsp82, active compounds read low 0.983 | S. cerevisiae deletion strains, locus YPL241C, strain CIN2, active compounds read low 1.01 | S. cerevisiae deletion strains, locus YPR119W, strain clb2, active compounds read low 0.99 | S. cerevisiae deletion strains, locus YPR141C, strain kar3, active compounds read low 1 | S. cerevisiae deletion strains, locus YPR163C, strain tif3, active compounds read low 0.992 | S. cerevisiae deletion strains, locus YPR167C, strain met16, active compounds read low 1 | S. cerevisiae deletion strains, strain wtn01, active compounds read low 0.997 | S. cerevisiae strains, strain wild type, active compounds read low 1.02
